This note sets out measurements from PMC10812921, “Transcriptional Coactivator BOB1 (OBF1, OCA-B) Modulates the Specificity of DNA Recognition by the POU-Domain Factors OCT1 and OCT2 in a Monomeric Configuration”.

In one assay the target is POU1 (OCT1 POU domain) (human, UniProt P14859 260-458). Kind of assay: EMSA-SELEX-seq; no BOB1; 20 mM Tris-HCl pH 7.6, 140 mM NaCl, 10% glycerol, 0.5 mM EDTA, 0.05% Triton X-100, 0.1 mg/mL BSA, 0.1 mg/mL poly(dI-dC), 5 mM DTT, room temperature, 20 min; high values mean tight binding. Conditions: protein: recombinant; dsDNA, one strand shown. Summed up:
(§1)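 A double-stranded random 35-nt library (300 ng, PCR-amplified) was incubated with 30 ng tagged POU-domain protein, with or without 28 ng coactivator protein, in 20 μL Tris–HCl pH 7.6 binding buffer for 20 min at RT. The proteins had been expressed in E. coli BL21, purified under denaturing conditions and renatured. Complex bands from native 6% PAGE were eluted and PCR-amplified over four rounds, then sequenced on Illumina. For binding preference, the percentage of sequenced 8-mers matching a motif pattern was calculated.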
A general note: In EMSA bound probe runs differently from free probe, usually more slowly.

For another assay, the target named is T1, POU2 (OCT2 POU domain) (human, UniProt P09086 175-386).
T1 sequence: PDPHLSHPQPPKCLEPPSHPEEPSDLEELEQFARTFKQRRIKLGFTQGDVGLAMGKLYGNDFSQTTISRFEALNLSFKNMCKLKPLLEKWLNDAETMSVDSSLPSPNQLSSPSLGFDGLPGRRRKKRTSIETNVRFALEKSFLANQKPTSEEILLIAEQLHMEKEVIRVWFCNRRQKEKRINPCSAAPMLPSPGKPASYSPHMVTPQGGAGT
The description is as above. Conditions: protein: recombinant; dsDNA, one strand shown. The gist of the method: as §1

Assay [1] deals with POU1 (OCT1 POU domain);BOB1 (OBF1, OCA-B) (human;human, UniProt P14859;Q16633 260-458;1-256, |). Description: EMSA-SELEX-seq; with BOB1 (ternary complex band); 20 mM Tris-HCl pH 7.6, 140 mM NaCl, 10% glycerol, 0.5 mM EDTA, 0.05% Triton X-100, 0.1 mg/mL BSA, 0.1 mg/mL poly(dI-dC), 5 mM DTT, room temperature, 20 min; high values mean tight binding. Conditions: protein: recombinant;recombinant; copies: 1;1; dsDNA, one strand shown. Summed up:
as §1

Assay [2] has as its target T2, POU2 (OCT2 POU domain);BOB1 (OBF1, OCA-B) (human;human, UniProt P09086;Q16633 175-386;1-256, |).
T2 sequence 1: T1 sequence
T2 sequence 2: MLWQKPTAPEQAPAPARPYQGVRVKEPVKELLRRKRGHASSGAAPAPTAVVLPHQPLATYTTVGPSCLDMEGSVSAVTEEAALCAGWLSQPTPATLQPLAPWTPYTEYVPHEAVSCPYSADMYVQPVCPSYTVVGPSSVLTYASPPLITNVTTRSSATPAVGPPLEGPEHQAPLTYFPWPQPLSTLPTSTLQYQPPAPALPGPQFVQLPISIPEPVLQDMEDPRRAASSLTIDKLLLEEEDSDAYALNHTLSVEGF
The assay is described as above. Conditions: protein: recombinant;recombinant; copies: 1;1; dsDNA, one strand shown. The gist of the method: as §1

Chain of POU1 (OCT1 POU domain) (P14859 260-458): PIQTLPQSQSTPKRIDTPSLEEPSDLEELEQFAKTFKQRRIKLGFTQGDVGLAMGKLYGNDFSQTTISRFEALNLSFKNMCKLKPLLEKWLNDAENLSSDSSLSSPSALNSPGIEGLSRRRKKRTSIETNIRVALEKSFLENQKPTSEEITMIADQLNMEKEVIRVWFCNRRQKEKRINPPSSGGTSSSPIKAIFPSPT

Consider AGGAAAAA, for which the binding signal with POU1 (OCT1 POU domain) was 0.134 % of ANNNNAAN 8-mers; with POU2 (OCT2 POU domain), 0.0909 % of ANNNNAAN 8-mers; in assay [1], 0.18 % of ANNNNAAN 8-mers; in assay [2], 0.102 % of ANNNNAAN 8-mers.

Turning to AGACGAAT, the binding signal with POU1 (OCT1 POU domain) is 0.0461 % of ANNNNAAN 8-mers; with POU2 (OCT2 POU domain), 0.0581 % of ANNNNAAN 8-mers; in assay [1], 0.0418 % of ANNNNAAN 8-mers; in assay [2], 0.0479 % of ANNNNAAN 8-mers.

Regarding AGTCAAAT, the binding signal with POU1 (OCT1 POU domain) is 0.566 % of ANNNNAAN 8-mers; with POU2 (OCT2 POU domain) it was 0.367 % of ANNNNAAN 8-mers; in assay [1] it was 1.18 % of ANNNNAAN 8-mers; in assay [2], 1.04 % of ANNNNAAN 8-mers.

As to AAAGAAAG, the binding signal in the assay with POU1 (OCT1 POU domain) was 0.0679 % of ANNNNAAN 8-mers; in the assay with POU2 (OCT2 POU domain) it was 0.0719 % of ANNNNAAN 8-mers; in assay [1], 0.08 % of ANNNNAAN 8-mers; in assay [2] it was 0.0619 % of ANNNNAAN 8-mers.

For the sequence AGATGAAA, the binding signal with POU1 (OCT1 POU domain) was 0.0629 % of ANNNNAAN 8-mers; in the assay with POU2 (OCT2 POU domain), 0.0558 % of ANNNNAAN 8-mers; in assay [1], 0.0718 % of ANNNNAAN 8-mers; in assay [2], 0.0611 % of ANNNNAAN 8-mers.

Turning to AATGTAAT, the binding signal is 0.169 % of ANNNNAAN 8-mers in the assay with POU1 (OCT1 POU domain), 0.181 % of ANNNNAAN 8-mers with POU2 (OCT2 POU domain), 0.109 % of ANNNNAAN 8-mers in assay [1] and 0.137 % of ANNNNAAN 8-mers in assay [2].

Turning to ACAACAAT, the binding signal in the assay with POU1 (OCT1 POU domain) is 0.0248 % of ANNNNAAN 8-mers; with POU2 (OCT2 POU domain), 0.0305 % of ANNNNAAN 8-mers; in assay [1] it was 0.023 % of ANNNNAAN 8-mers; in assay [2], 0.0305 % of ANNNNAAN 8-mers.

As for ACTCGAAT, the binding signal is 0.0484 % of ANNNNAAN 8-mers in the assay with POU1 (OCT1 POU domain), 0.0518 % of ANNNNAAN 8-mers with POU2 (OCT2 POU domain), 0.0402 % of ANNNNAAN 8-mers in assay [1] and 0.0504 % of ANNNNAAN 8-mers in assay [2].

AGATAAAT: the binding signal is 0.0892 % of ANNNNAAN 8-mers with POU1 (OCT1 POU domain), 0.0886 % of ANNNNAAN 8-mers in the assay with POU2 (OCT2 POU domain), 0.0617 % of ANNNNAAN 8-mers in assay [1] and 0.0627 % of ANNNNAAN 8-mers in assay [2].

Take ACTCGAAC: the binding signal with POU1 (OCT1 POU domain) is 0.016 % of ANNNNAAN 8-mers; with POU2 (OCT2 POU domain), 0.0184 % of ANNNNAAN 8-mers; in assay [1], 0.0113 % of ANNNNAAN 8-mers; in assay [2], 0.0198 % of ANNNNAAN 8-mers.

Regarding ATGCTAAT, the binding signal in the assay with POU1 (OCT1 POU domain) is 1.85 % of ANNNNAAN 8-mers; with POU2 (OCT2 POU domain) it was 1.82 % of ANNNNAAN 8-mers; in assay [1], 0.249 % of ANNNNAAN 8-mers; in assay [2], 0.283 % of ANNNNAAN 8-mers.

For the sequence ATGCCAAT, the binding signal is 0.0648 % of ANNNNAAN 8-mers in the assay with POU1 (OCT1 POU domain), 0.0857 % of ANNNNAAN 8-mers with POU2 (OCT2 POU domain), 0.0609 % of ANNNNAAN 8-mers in assay [1] and 0.0627 % of ANNNNAAN 8-mers in assay [2].

Regarding ATTGGAAG, the binding signal was 0.0309 % of ANNNNAAN 8-mers with POU1 (OCT1 POU domain), 0.0547 % of ANNNNAAN 8-mers with POU2 (OCT2 POU domain), 0.0371 % of ANNNNAAN 8-mers in assay [1] and 0.0438 % of ANNNNAAN 8-mers in assay [2].

In the case of ACATGAAG, the binding signal with POU1 (OCT1 POU domain) was 0.0378 % of ANNNNAAN 8-mers; with POU2 (OCT2 POU domain), 0.0449 % of ANNNNAAN 8-mers; in assay [1], 0.03 % of ANNNNAAN 8-mers; in assay [2], 0.0355 % of ANNNNAAN 8-mers.

As to ACCATAAC, the binding signal with POU1 (OCT1 POU domain) is 0.032 % of ANNNNAAN 8-mers; in the assay with POU2 (OCT2 POU domain) it was 0.0213 % of ANNNNAAN 8-mers; in assay [1] it was 0.014 % of ANNNNAAN 8-mers; in assay [2], 0.0198 % of ANNNNAAN 8-mers.

For the sequence ATAGAAAT, the binding signal is 0.0782 % of ANNNNAAN 8-mers in the assay with POU1 (OCT1 POU domain), 0.0961 % of ANNNNAAN 8-mers with POU2 (OCT2 POU domain), 0.0878 % of ANNNNAAN 8-mers in assay [1] and 0.0892 % of ANNNNAAN 8-mers in assay [2].
